According to the supplement of paper PMC4022240:
± gives the standard deviation.

Tests used:
Test in all cases: peptide microarray binding signal (635 nm), min-max normalized on array (fraction of array maximum); higher = stronger binding
Conditions in all cases: peptide region: H3 1-13
[1] = target: T1, HaloTag-ATRX ADD domain (163-292)
T1 chain: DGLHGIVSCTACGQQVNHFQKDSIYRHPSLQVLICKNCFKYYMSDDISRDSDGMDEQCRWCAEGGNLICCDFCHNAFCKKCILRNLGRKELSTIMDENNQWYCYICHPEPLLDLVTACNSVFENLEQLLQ
Experimental: (§1)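 Histone 13-mer peptides were synthesized as cellulose conjugates with a C-terminal 20-atom PEG linker and printed in triplicate on nitrocellulose. The sequence given is the unmodified backbone; PTMs (Kme1/2/3, Kac, Sph/Tph, Rme/Rme2a/Rme2s, Rcit) are listed in the label and the 'peptide modifications' condition. Slides were probed at 4 °C for 1 h with biotin-labelled (HQ)5-HaloTag reader fusions (ATRX-ADD, ING2-PHD) then streptavidin-Alexa647, or with rabbit histone antibodies then anti-rabbit Alexa647. The mean 635 nm signal of the triplicate spots was scaled 0-1 between the lowest and highest values on each array.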

[2] = target: HaloTag-ING2 PHD (mouse Ing2 200-280)
Experimental: as §1

[3] = target: anti-H3K4me3 antibody ab8580
Experimental: as §1

[4] = target: anti-H3K9me3 antibody ab8898
Experimental: as §1

[5] = peptide modifications: H3R2me1, binder concentration: 1:2,000 dilution
[6] = peptide modifications: H3R2me1, binder concentration: 1:10,000 dilution
[7] = peptide modifications: H3R2me1 H3K9me1, binder concentration: 1:2,000 dilution
[8] = peptide modifications: H3R2me1 H3K9me1, binder concentration: 1:10,000 dilution
[9] = peptide modifications: H3R2me2a H3K4me3, binder concentration: 1:2,000 dilution
[10] = peptide modifications: H3R2me2a H3K4me3, binder concentration: 1:10,000 dilution
[11] = peptide modifications: H3R2me2a H3K4me2, binder concentration: 1:2,000 dilution
[12] = peptide modifications: H3R2me2a H3K4me2, binder concentration: 1:10,000 dilution
[13] = peptide modifications: H3R2me1 H3K9me3, binder concentration: 1:2,000 dilution
[14] = peptide modifications: H3R2me1 H3K9me3, binder concentration: 1:10,000 dilution
[15] = peptide modifications: H3R2cit H3K9me3, binder concentration: 1:2,000 dilution
[16] = peptide modifications: H3R2cit H3K9me3, binder concentration: 1:10,000 dilution
[17] = peptide modifications: H3R2me1 H3K4me1, binder concentration: 1:2,000 dilution
[18] = peptide modifications: H3R2me1 H3K4me1, binder concentration: 1:10,000 dilution
[19] = peptide modifications: H3R2me1 H3K4me2, binder concentration: 1:2,000 dilution
[20] = peptide modifications: H3R2me1 H3K4me2, binder concentration: 1:10,000 dilution
[21] = peptide modifications: H3R2me2a H3K9ac, binder concentration: 1:2,000 dilution
[22] = peptide modifications: H3R2me2a H3K9ac, binder concentration: 1:10,000 dilution
[23] = peptide modifications: H3R2me1 H3T3ph, binder concentration: 1:2,000 dilution
[24] = peptide modifications: H3R2me1 H3T3ph, binder concentration: 1:10,000 dilution

## ARTKQTARKSTGG [H3 1-13 A Rme T K Q T A R K S T G G]
[1]; peptide modifications: H3R2me1, binder concentration: 50 nM
  peptide microarray binding signal: 0.0145 ± 0.00019
[1]; peptide modifications: H3R2me1, binder concentration: 500 nM
  peptide microarray binding signal: 0.0334 ± 0.0026
[2]; peptide modifications: H3R2me1, binder concentration: 10 nM
  peptide microarray binding signal: 0.0175 ± 0.0043
[2]; peptide modifications: H3R2me1, binder concentration: 100 nM
  peptide microarray binding signal: 0.0456 ± 0.0031
[3]; [5]
  peptide microarray binding signal: 0.000698 ± 1.7e-05
[3]; [6]
  peptide microarray binding signal: 0.000742
[4]; [5]
  peptide microarray binding signal: 0.00202 ± 0.0002
[4]; [6]
  peptide microarray binding signal: 0.000461

## ARTKQTARKSTGG [H3 1-13 A Rme T K Q T A R Kme1 S T G G]
[1]; peptide modifications: H3R2me1 H3K9me1, binder concentration: 50 nM
  peptide microarray binding signal: 0.0572 ± 0.0022
[1]; peptide modifications: H3R2me1 H3K9me1, binder concentration: 500 nM
  peptide microarray binding signal: 0.108 ± 0.011
[2]; peptide modifications: H3R2me1 H3K9me1, binder concentration: 10 nM
  peptide microarray binding signal: 0.0402 ± 0.0095
[2]; peptide modifications: H3R2me1 H3K9me1, binder concentration: 100 nM
  peptide microarray binding signal: 0.0772 ± 0.0086
[3]; [7]
  peptide microarray binding signal: 0.00991 ± 0.0016
[3]; [8]
  peptide microarray binding signal: 0.008959 ± 8.7e-05
[4]; [7]
  peptide microarray binding signal: 0.00462 ± 0.00079
[4]; [8]
  peptide microarray binding signal: 0.0045 ± 0.00015

## ARTKQTARKSTGG [H3 1-13 A Rme2a T Kme3 Q T A R K S T G G]
[1]; peptide modifications: H3R2me2a H3K4me3, binder concentration: 50 nM
  peptide microarray binding signal: 0.00912 ± 0.00034
[1]; peptide modifications: H3R2me2a H3K4me3, binder concentration: 500 nM
  peptide microarray binding signal: 0.0301 ± 0.00069
[2]; peptide modifications: H3R2me2a H3K4me3, binder concentration: 10 nM
  peptide microarray binding signal: 0.0149 ± 0.0016
[2]; peptide modifications: H3R2me2a H3K4me3, binder concentration: 100 nM
  peptide microarray binding signal: 0.013 ± 0.0056
[3]; [9]
  peptide microarray binding signal: 0.989 ± 0.041
[3]; [10]
  peptide microarray binding signal: 0.193 ± 0.0034
[4]; [9]
  peptide microarray binding signal: 0.249 ± 0.031
[4]; [10]
  peptide microarray binding signal: 0.0997 ± 0.026

## ARTKQTARKSTGG [H3 1-13 A Rme2a T Kme2 Q T A R K S T G G]
[1]; peptide modifications: H3R2me2a H3K4me2, binder concentration: 50 nM
  peptide microarray binding signal: 0.00837 ± 0.00013
[1]; peptide modifications: H3R2me2a H3K4me2, binder concentration: 500 nM
  peptide microarray binding signal: 0.0168 ± 0.00084
[2]; peptide modifications: H3R2me2a H3K4me2, binder concentration: 10 nM
  peptide microarray binding signal: 0.0141 ± 0.00071
[2]; peptide modifications: H3R2me2a H3K4me2, binder concentration: 100 nM
  peptide microarray binding signal: 0.0206 ± 0.0044
[3]; [11]
  peptide microarray binding signal: 0.0754 ± 0.017
[3]; [12]
  peptide microarray binding signal: 0.0898 ± 0.0086
[4]; [11]
  peptide microarray binding signal: 0.00464 ± 0.0004
[4]; [12]
  peptide microarray binding signal: 0.00386 ± 0.00011

## ARTKQTARKSTGG [H3 1-13 A Rme T K Q T A R Kme3 S T G G]
[1]; peptide modifications: H3R2me1 H3K9me3, binder concentration: 50 nM
  peptide microarray binding signal: 1 ± 0.14
[1]; peptide modifications: H3R2me1 H3K9me3, binder concentration: 500 nM
  peptide microarray binding signal: 1 ± 0.23
[2]; peptide modifications: H3R2me1 H3K9me3, binder concentration: 10 nM
  peptide microarray binding signal: 0.0582 ± 0.011
[2]; peptide modifications: H3R2me1 H3K9me3, binder concentration: 100 nM
  peptide microarray binding signal: 0.106 ± 0.024
[3]; [13]
  peptide microarray binding signal: 0.088 ± 0.024
[3]; [14]
  peptide microarray binding signal: 0.0951 ± 0.017
[4]; [13]
  peptide microarray binding signal: 0.544 ± 0.12
[4]; [14]
  peptide microarray binding signal: 0.357 ± 0.091

## ARTKQTARKSTGG [H3 1-13 A Rcit T K Q T A R Kme3 S T G G]
[1]; peptide modifications: H3R2cit H3K9me3, binder concentration: 50 nM
  peptide microarray binding signal: 0.435 ± 0.044
[1]; peptide modifications: H3R2cit H3K9me3, binder concentration: 500 nM
  peptide microarray binding signal: 0.525 ± 0.024
[2]; peptide modifications: H3R2cit H3K9me3, binder concentration: 10 nM
  peptide microarray binding signal: 0.0492 ± 0.0064
[2]; peptide modifications: H3R2cit H3K9me3, binder concentration: 100 nM
  peptide microarray binding signal: 0.0792 ± 0.014
[3]; [15]
  peptide microarray binding signal: 0.137 ± 0.007
[3]; [16]
  peptide microarray binding signal: 0.0635 ± 0.0071
[4]; [15]
  peptide microarray binding signal: 0.676 ± 0.04
[4]; [16]
  peptide microarray binding signal: 0.408 ± 0.044

## ARTKQTARKSTGG [H3 1-13 A Rme T Kme Q T A R K S T G G]
[1]; peptide modifications: H3R2me1 H3K4me1, binder concentration: 50 nM
  peptide microarray binding signal: 0.00746 ± 0.00026
[1]; peptide modifications: H3R2me1 H3K4me1, binder concentration: 500 nM
  peptide microarray binding signal: 0.0155 ± 0.00095
[2]; peptide modifications: H3R2me1 H3K4me1, binder concentration: 10 nM
  peptide microarray binding signal: 0.0585 ± 0.006
[2]; peptide modifications: H3R2me1 H3K4me1, binder concentration: 100 nM
  peptide microarray binding signal: 0.147 ± 0.034
[3]; [17]
  peptide microarray binding signal: 0.0545 ± 0.02
[3]; [18]
  peptide microarray binding signal: 0.023 ± 0.0071
[4]; [17]
  peptide microarray binding signal: 0.00248 ± 0.00029
[4]; [18]
  peptide microarray binding signal: 0.00127 ± 1.3e-05

## ARTKQTARKSTGG [H3 1-13 A Rme T Kme2 Q T A R K S T G G]
[1]; peptide modifications: H3R2me1 H3K4me2, binder concentration: 50 nM
  peptide microarray binding signal: 0.00715 ± 0.0002
[1]; peptide modifications: H3R2me1 H3K4me2, binder concentration: 500 nM
  peptide microarray binding signal: 0.017 ± 0.0047
[2]; peptide modifications: H3R2me1 H3K4me2, binder concentration: 10 nM
  peptide microarray binding signal: 0.219 ± 0.059
[2]; peptide modifications: H3R2me1 H3K4me2, binder concentration: 100 nM
  peptide microarray binding signal: 0.175 ± 0.047
[3]; [19]
  peptide microarray binding signal: 0.269 ± 0.14
[3]; [20]
  peptide microarray binding signal: 0.0639 ± 0.0072
[4]; [19]
  peptide microarray binding signal: 0.00439 ± 0.0014
[4]; [20]
  peptide microarray binding signal: 0.00392 ± 0.00093

## ARTKQTARKSTGG [H3 1-13 A Rme2a T K Q T A R Kac S T G G]
[1]; peptide modifications: H3R2me2a H3K9ac, binder concentration: 50 nM
  peptide microarray binding signal: 0.132 ± 0.1
[1]; peptide modifications: H3R2me2a H3K9ac, binder concentration: 500 nM
  peptide microarray binding signal: 0.0324 ± 0.01
[2]; peptide modifications: H3R2me2a H3K9ac, binder concentration: 10 nM
  peptide microarray binding signal: 0.0189 ± 0.0011
[2]; peptide modifications: H3R2me2a H3K9ac, binder concentration: 100 nM
  peptide microarray binding signal: 0.0301 ± 0.0026
[3]; [21]
  peptide microarray binding signal: 0.00698 ± 0.00018
[3]; [22]
  peptide microarray binding signal: 0.00799 ± 0.0008
[4]; [21]
  peptide microarray binding signal: 0.00634 ± 0.0012
[4]; [22]
  peptide microarray binding signal: 0.0094 ± 0.0049

## ARTKQTARKSTGG [H3 1-13 A Rme Tph K Q T A R K S T G G]
[1]; peptide modifications: H3R2me1 H3T3ph, binder concentration: 50 nM
  peptide microarray binding signal: 0.00649 ± 0.00021
[1]; peptide modifications: H3R2me1 H3T3ph, binder concentration: 500 nM
  peptide microarray binding signal: 0.0224 ± 0.0029
[2]; peptide modifications: H3R2me1 H3T3ph, binder concentration: 10 nM
  peptide microarray binding signal: 0.00382 ± 7e-05
[2]; peptide modifications: H3R2me1 H3T3ph, binder concentration: 100 nM
  peptide microarray binding signal: 0.0254 ± 0.0015
[3]; [23]
  peptide microarray binding signal: 0.00321 ± 0.0015
[3]; [24]
  peptide microarray binding signal: 0.00183 ± 0.00011
[4]; [23]
  peptide microarray binding signal: 0.00154 ± 0.00026
[4]; [24]
  peptide microarray binding signal: 0.000692 ± 1.5e-05
